A short description of assay [1]: qHTS assay for small molecule antagonists of peroxisome proliferator-activated receptor delta signaling (AID 588535).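 Note: cells co-treated with a PPAR-delta agonist as stimulator during compound exposure.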 The note with it: HEK293T PPARd-UAS-bla, beta-lactamase FRET ratio, 18 h; 460 nm channel. The method in brief: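 Compounds tested in titration on PPAR-delta-UAS-bla HEK293T cells grown in charcoal/dextran-stripped serum (2%); beta-lactamase activity read via CCF4 emission at 460 and 530 nm.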
(In general: Quantitative high-throughput screening tests each substance at several concentrations.)

In assay [2] the target is Peroxisome proliferator-activated receptor gamma (Homo sapiens) (UniProt P37231). The assay is described as follows: qHTS assay for small molecule agonists of peroxisome proliferator-activated receptor gamma signaling (AID 588536; active = well fitted curve in the direction sought with a large enough effect in the signal ratio, with a control signal flat, not every such curve was filed as active; the % refers to the signal ratio;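 note: 0% = DMSO basal wells and 100% = rosiglitazone at 2 µM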). The note with it: HEK293 PPARg-UAS-bla, beta-lactamase ratio, 16 h, percent of rosiglitazone response, DMSO as zero; series mostly up to 76.7 µM. In short, it runs like this:
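This is an agonist-mode beta-lactamase reporter assay in HEK293 PPAR-gamma-UAS-bla cells with 1% charcoal/dextran FBS. Compound titrations ran 16 h at 37 C before CCF4 detection. EC50 and efficacy are Hill fits scaled to 2 uM rosiglitazone (100%) and DMSO basal.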

In assay [3] the target is Vitamin D3 receptor (Homo sapiens) (UniProt P11473). The assay is described as follows: qHTS assay for small molecule agonists of vitamin D receptor signaling (AID 588543; calls by dose curve;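 note: 0% = DMSO basal and 100% = reference agonist control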). To be noted: HEK293T VDR-UAS-bla, beta-lactamase ratio, 16 h; series mostly up to 76.8 µM. In short, it runs like this: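 β-lactamase reporter, VDR-UAS-bla HEK293T, agonist mode. Cells plated 5 h at 37 °C, compound titration 16 h at 37 °C, CCF4 dye 2 h RT, ratio 460/530 nm. Hill fit → EC50, efficacy vs 50 nM 1α,25-(OH)2D3.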
Sequence of Vitamin D3 receptor (Homo sapiens) (P11473 whole entry, looked up): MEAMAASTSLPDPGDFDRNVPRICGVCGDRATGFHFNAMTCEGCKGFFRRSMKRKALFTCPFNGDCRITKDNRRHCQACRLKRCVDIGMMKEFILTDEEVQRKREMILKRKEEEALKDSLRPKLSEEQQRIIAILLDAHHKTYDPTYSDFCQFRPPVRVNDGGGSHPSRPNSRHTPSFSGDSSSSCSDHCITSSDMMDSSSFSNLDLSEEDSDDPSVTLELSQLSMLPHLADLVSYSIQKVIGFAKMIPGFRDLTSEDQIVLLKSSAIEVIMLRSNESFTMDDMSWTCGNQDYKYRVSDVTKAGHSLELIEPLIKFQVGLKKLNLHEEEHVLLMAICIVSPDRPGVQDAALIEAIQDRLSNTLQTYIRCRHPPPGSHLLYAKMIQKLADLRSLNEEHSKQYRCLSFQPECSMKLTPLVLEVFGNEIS

The target of assay [4] is Thyroid hormone receptor beta (Homo sapiens) (UniProt P10828). Description: qHTS assay for small molecule agonists of thyroid hormone receptor beta signaling (AID 588545; calls by dose curve;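 note: 0% = DMSO only and 100% = 10 nM T3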). The note with it: TR-UAS-bla GripTite HEK 293, beta-lactamase ratio, agonist mode, 18 h; series mostly up to 76.7 µM. The method in brief: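 Compounds were tested as agonists in TR-UAS-bla-GripTite HEK 293 cells. After 18 hrs at 37 C, CCF4 substrate was added and fluorescence read after 2 hrs at room temperature.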
Sequence of Thyroid hormone receptor beta (Homo sapiens) (P10828 whole entry, looked up): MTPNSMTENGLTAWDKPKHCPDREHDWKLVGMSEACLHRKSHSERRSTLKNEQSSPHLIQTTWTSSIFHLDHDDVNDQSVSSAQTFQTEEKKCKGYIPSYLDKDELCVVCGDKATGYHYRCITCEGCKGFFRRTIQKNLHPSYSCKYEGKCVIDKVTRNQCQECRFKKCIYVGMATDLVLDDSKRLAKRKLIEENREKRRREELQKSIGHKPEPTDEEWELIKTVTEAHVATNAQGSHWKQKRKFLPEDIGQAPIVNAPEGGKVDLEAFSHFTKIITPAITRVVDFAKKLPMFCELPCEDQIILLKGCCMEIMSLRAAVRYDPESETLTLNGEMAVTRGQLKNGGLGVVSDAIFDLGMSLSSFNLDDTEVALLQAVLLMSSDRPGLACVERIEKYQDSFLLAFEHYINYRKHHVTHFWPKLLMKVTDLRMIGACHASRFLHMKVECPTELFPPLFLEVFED

Assay [5] is described as follows: qHTS assay for small molecule antagonists of retinoid X receptor alpha signaling (AID 588546; active = well fitted inhibition curve with a large enough effect in the signal ratio, with a control signal flat, not every such curve was filed as active; the % refers to the signal ratio;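 note: cells stimulated with 9-cis-retinoic acid as agonist; % is set by controls: 0 for no effect and ±100 for the full control effect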). The note with it: HEK293T RXRa-UAS-bla, beta-lactamase ratio, antagonist mode; measured here: W530 green channel, cytotoxicity proxy. In short, it runs like this: (§1)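 Beta-lactamase reporter inhibition, read as CCF4 fluorescence ratio (ex 405, em 460/530 nm) after 2 h at RT. HEK293T UAS-bla cells, 2500/well, were stimulated with 9-cis-RA at 500 or 100 nM final alongside test compound for 18 h at 37 C.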

The target in assay [6] is Retinoic acid receptor RXR-alpha (Homo sapiens) (UniProt P19793). The assay is described as above. To be noted: HEK293T RXRa-UAS-bla, beta-lactamase ratio, antagonist mode. The method in brief:
as §1

Assay [7] can be described thus: qHTS assay for small molecule activators of the p53 signaling pathway (AID 651743; active = well fitted activation curve with a large enough effect in the signal ratio, not every such curve was filed as active; the % refers to the signal ratio; note: % of control where 0% means no effect). The note with it: HCT-116 p53RE-bla, beta-lactamase FRET ratio, 16 h; activation: stronger effect = higher value. The method in brief: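 Here HCT-116 cells with an integrated p53-responsive beta-lactamase gene were incubated with compounds (16 hours, 37 C) after a 5-hour plating period; beta-lactamase activity was detected as fluorescence intensity via B/G FRET substrate.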

Assay [8] is described as follows: qHTS assay for small molecule activators of the nuclear factor-kappa B (NF-kB) signaling pathway (AID 651749; active = well fitted activation curve with a large enough effect in the signal ratio; the % refers to the signal ratio; note: % of control where 0% means no effect). The note with it: NF-kB-bla ME-180 cells, beta-lactamase FRET ratio, 16 h; activation: stronger effect = higher value. In short, it runs like this:
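Beta-lactamase reporter expression, controlled by NF-kB response elements in ME-180 cells, was quantified fluorometrically via FRET disruption; cells at 2,000/well had been incubated with 23 nL test compound for 16 hr.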

The nature of assay [9]: qHTS assay for environmental chemicals that activate the Aryl hydrocarbon Receptor (AhR) signaling pathway (AID 651777). Note: % of control where 0% means no effect; nearly all actives have a fitted effect of over 15% in size. The note with it: 1A2-DRE human hepatoma cells, luciferase, 24 h; activation: stronger effect = higher value. In short, it runs like this:
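Human hepatoma 1A2-DRE cells stably carrying a DRE/CYP1A2 promoter–luciferase reporter, 1,200 cells/well, exposed to compound 24 hr at 37 C. Luciferase read by One-Glo luminescence after 30 min at room temperature; increased signal marks AhR activation.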

For assay [10], the target named is Peroxisome proliferator-activated receptor alpha (Homo sapiens) (UniProt Q07869). The assay is described as follows: qHTS assay for small molecule agonists of the peroxisome proliferator-activated receptor alpha (PPARalpha) signaling pathway (AID 651778). Note: % of control where 0% means no effect. The note with it: PathHunter PPARalpha complementation, chemiluminescence, 6 h; max response: stronger effect = higher value. The method in brief: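 Cells plated at 2,000/well and held overnight at 37 C, 5% CO2, then compound added by pin tool for 6 hr; after PathHunter detection reagent and 60 min at room temperature, chemiluminescence from enzyme complementation was read.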
Sequence of Peroxisome proliferator-activated receptor alpha (Homo sapiens) (Q07869 whole entry, looked up): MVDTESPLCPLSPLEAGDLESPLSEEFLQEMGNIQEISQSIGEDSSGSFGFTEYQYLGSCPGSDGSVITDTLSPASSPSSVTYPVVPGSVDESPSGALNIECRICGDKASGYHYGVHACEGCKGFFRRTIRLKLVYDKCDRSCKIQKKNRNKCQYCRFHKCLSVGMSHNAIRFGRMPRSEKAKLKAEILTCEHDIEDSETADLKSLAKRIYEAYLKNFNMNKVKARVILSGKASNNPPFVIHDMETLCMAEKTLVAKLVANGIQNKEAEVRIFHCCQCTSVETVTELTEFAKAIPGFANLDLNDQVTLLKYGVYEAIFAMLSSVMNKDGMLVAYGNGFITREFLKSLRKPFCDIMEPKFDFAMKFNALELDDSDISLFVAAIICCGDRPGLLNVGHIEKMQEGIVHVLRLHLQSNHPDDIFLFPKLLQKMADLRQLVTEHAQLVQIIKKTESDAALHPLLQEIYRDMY

The nature of assay [11]: qHTS assay for small molecule agonists of the antioxidant response element (ARE) signaling pathway measured by Nrf2-dependant transcriptional activity (AID 720636; active = well fitted curve in the direction sought with a large enough effect in the repeat runs; an effect the other way counts as inactive or inconclusive; note: % of control where 0% means no effect). The note with it: ARE-luc HepG2, Nrf2 luciferase reporter, 16 h; series mostly up to 92.4 µM. In short, it runs like this: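 ARE-luc HepG2 cells carrying an Nrf2-responsive luciferase reporter, in medium with 1% dialyzed FBS, exposed to compound for 16 hr at 37 C, 5% CO2. Luminescence read 30 min after ONE-Glo addition.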

Assay [12] can be described thus: qHTS assay for small molecule agonists of the antioxidant response element (ARE) signaling pathway measured by Nrf2-dependant transcriptional activity - cell viability counter screen (AID 720653; active = well fitted curve in the direction sought with a large enough effect in the repeat runs; an effect the other way counts as inactive or inconclusive; note: % is set by controls: 0 for no effect and ±100 for the full control effect). To be noted: ARE-bla HepG2 viability, CellTiter-Glo ATP luminescence, 16 h; max response: stronger effect = lower value. The method in brief: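 ARE-bla HepG2 cells (2,000/well) rested 5 hrs at 37C/5% CO2, then exposed to compounds in DMSO for 16 hrs. Viability was read in the same wells as intracellular ATP by luminescence, 30 min at room temperature after reagent addition.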

Assay [13] is described as follows: qHTS assay for cell viability of HEK293 cells (AID 743288). Note: % is set by controls: 0 for no effect and ±100 for the full control effect; nearly all actives have a fitted effect of over 50% in size. The note with it: ATP luminescence (CellTiter-Glo), 18 h; max response: stronger effect = lower value. In short, it runs like this:
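ATP luminescence (CellTiter-Glo) reports metabolically competent cell number after parental HEK293 cells, 2,000/well, were treated with DMSO-dissolved compounds for 18 h at 37 C; reagent incubation 30 min, room temperature.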

Assay [14] has as its target Nuclear receptor subfamily 1 group I member 2 (Rattus norvegicus) (UniProt Q9R1A7). The assay is described as follows: qHTS assay for small molecule activators of the rat pregnane X receptor (rPXR) signaling pathway (AID 651751; call rule not given here; note: 0% is about no effect). The note with it: rPXR reporter cells, luciferase (One-Glo), 24 h.
Assay [15] is described as follows: qHTS assay for small molecule activators of the human pregnane X receptor (PXR) signaling pathway (AID 720659; call rule not given here; note: 0% is about no effect). To be noted: DPX-2 HepG2 CYP3A4-luciferase, 24 h; series mostly up to 92.3 µM.
Assay [16] concerns the target Peroxisome proliferator-activated receptor gamma (Homo sapiens) (UniProt P37231). The assay is described as follows: qHTS assay for small molecule antagonists of peroxisome proliferator-activated receptor gamma signaling (AID 588537; active = well fitted inhibition curve with a large enough effect in the signal ratio, with a control signal flat, not every such curve was filed as active; the % refers to the signal ratio;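 note: reporter cells co-stimulated with 50 nM rosiglitazone agonist during compound treatment; % of control where 0% means no effect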). To be noted: HEK293 PPARg-UAS-bla, beta-lactamase ratio, antagonist mode; series mostly up to 76.8 µM. The method in brief: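 HEK293 cells, PPAR-gamma-UAS-bla, 3000/well. Pre-incubation 6-6.5 h, 37 C. Compound titration with rosiglitazone 50 nM final, 16 h. CCF4 dye, 2 h RT, dual-emission fluorescence.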

Assay [17] in a line: qHTS assay for small molecule agonists of retinoid X receptor alpha signaling (AID 588544; calls by dose curve;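 for activation: 0% = DMSO basal wells and 100% = reference agonist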). To be noted: HEK293T RXRa-UAS-bla, beta-lactamase reporter, 18 h; 530 nm emission.
Assay [18] has as its target Retinoic acid receptor RXR-alpha (Homo sapiens) (UniProt P19793). The description is as above. The note with it: HEK293T RXRa-UAS-bla, beta-lactamase reporter, 18 h; series mostly up to 76.7 µM.
Assay [19] can be described thus: qHTS assay for cell viability of the p53RE-bla HCT-116 cell line (AID 743292). Note: % is set by controls: 0 for no effect and ±100 for the full control effect; nearly all actives have a fitted effect of over 55% in size. The note with it: p53RE-bla HCT-116 viability, ATP luminescence, 16 h; series mostly up to 95 µM. The method in brief:
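CellSensor p53RE-bla HCT-116 cells (4,000/well) pre-incubated 5 h at 37 C, then exposed to compounds in DMSO for 16 h at 37 C. Viability read as ATP content by CellTiter-Glo luminescence after 30 min at room temperature.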

In assay [20] the target is Vitamin D3 receptor (Homo sapiens) (UniProt P11473). The assay is described as follows: qHTS assay for small molecule antagonists of vitamin D receptor signaling (AID 588541; calls by dose curve;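 note: receptor activated by calcitriol during compound treatment; % is set by controls: 0 for no effect and ±100 for the full control effect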). To be noted: HEK293T VDR-UAS-bla, beta-lactamase ratio, antagonist mode; series mostly up to 76.7 µM. The method in brief:
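VDR-UAS-bla HEK293T cells (2000/well, 2% charcoal-stripped FBS) were treated with titrated compounds plus 1-alpha,25-dihydroxyvitamin D3 (50 nM or 3 nM final) for 16 h at 37 C. CCF4 beta-lactamase fluorescence was read; Hill fits gave IC50.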

Results filed as inconclusive are left out. Activity calls are given as the source filed them. Unless noted, calls come from the whole dose curve; as a rule, active = well fitted curve in the direction sought with a large enough effect; inconclusive = small, poorly fitted or top-dose-only effect, or another doubt; inactive = no such curve, though single readings can be large; an effect the other way counts as inactive or inconclusive.

Sequence of Peroxisome proliferator-activated receptor gamma (Homo sapiens) (P37231 whole entry, looked up): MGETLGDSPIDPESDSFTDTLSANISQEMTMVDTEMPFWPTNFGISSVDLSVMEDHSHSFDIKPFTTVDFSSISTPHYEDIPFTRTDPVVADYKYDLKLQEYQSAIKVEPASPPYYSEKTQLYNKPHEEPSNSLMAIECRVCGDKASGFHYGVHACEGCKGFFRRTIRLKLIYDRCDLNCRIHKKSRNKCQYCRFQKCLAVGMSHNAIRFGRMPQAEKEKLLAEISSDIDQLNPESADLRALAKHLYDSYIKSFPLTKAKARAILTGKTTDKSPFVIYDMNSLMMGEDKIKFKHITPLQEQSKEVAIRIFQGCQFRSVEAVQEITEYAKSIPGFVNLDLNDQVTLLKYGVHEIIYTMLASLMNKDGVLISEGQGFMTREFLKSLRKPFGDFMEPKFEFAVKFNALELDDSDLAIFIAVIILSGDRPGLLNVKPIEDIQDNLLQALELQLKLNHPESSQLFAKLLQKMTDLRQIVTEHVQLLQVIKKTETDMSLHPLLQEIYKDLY
Sequence of Nuclear receptor subfamily 1 group I member 2 (Rattus norvegicus) (Q9R1A7 whole entry, looked up): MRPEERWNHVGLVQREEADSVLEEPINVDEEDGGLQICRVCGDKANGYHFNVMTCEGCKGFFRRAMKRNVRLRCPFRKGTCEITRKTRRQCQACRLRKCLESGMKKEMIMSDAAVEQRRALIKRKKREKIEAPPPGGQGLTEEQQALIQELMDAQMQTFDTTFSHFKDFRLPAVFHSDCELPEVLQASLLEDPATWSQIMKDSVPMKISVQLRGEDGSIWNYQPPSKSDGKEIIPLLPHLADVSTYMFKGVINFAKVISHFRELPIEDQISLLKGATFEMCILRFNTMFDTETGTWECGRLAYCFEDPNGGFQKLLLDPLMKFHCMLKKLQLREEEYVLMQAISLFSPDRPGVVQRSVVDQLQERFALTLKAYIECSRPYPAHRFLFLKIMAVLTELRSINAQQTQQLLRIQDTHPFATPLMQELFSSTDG
Sequence of Retinoic acid receptor RXR-alpha (Homo sapiens) (P19793 whole entry, looked up): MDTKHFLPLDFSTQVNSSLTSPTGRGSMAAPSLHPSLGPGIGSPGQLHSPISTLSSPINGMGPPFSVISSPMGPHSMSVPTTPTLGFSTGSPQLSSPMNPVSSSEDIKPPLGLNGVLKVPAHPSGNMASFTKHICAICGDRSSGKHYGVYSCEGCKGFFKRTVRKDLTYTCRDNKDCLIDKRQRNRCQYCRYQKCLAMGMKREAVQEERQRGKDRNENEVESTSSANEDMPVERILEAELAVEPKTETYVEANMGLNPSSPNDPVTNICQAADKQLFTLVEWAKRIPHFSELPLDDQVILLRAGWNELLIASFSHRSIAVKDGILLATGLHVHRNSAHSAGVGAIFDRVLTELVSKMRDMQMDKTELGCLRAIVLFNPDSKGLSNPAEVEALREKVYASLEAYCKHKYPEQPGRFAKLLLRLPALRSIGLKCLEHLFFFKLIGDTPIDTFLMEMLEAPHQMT

Regarding `COc1nc(C)nc(NC(=O)NS(=O)(=O)c2ccccc2OCCCl)n1`, the max response in [1] was -8.8%; in [5] it was 11.2%; in assay [6], 20.3% (inactive); in assay [10], 1.06% (inactive); in assay [12], 14.8% (inactive); in assay [13] it was 6.67% (inactive). Besides, the max response in assay [14] is 5.75% (inactive). The result in [2], in assay [3] and in assay [15] was inactive. Besides, the Potency result in [4] and in assay [11] was “inactive” each time. Besides, the activation in assay [7] is -4.39% (inactive); in assay [8], 0.852% (inactive); in assay [9], 2.11% (inactive).
Turning to `CCCCC/C=C\C/C=C\CCCCCCCC(=O)OC`, the max response in assay [1] was 10.1%; in assay [17], -7.14%; in assay [5] it was 7.06%; in [6], -5.56% (inactive); in assay [10], -0.289% (inactive); in assay [12] it was -4.45% (inactive). Moreover, the results for the max response in assay [13] and in assay [14] were -12.5% (inactive) and -0.654% (inactive), respectively. Also, the result in [2] and in assay [15] was inactive. In addition, the Potency entry in assay [16], in [18], in assay [4] and in assay [19] was “inactive” each time. Moreover, the activation was -0.453% (inactive) in [8] and 1.77% (inactive) in assay [9].
In the case of `c1ccc2cc3ccccc3cc2c1`, the outcome in assay [2] was inactive. Besides, the Potency entry in [16], in [20], in [18], in [4] and in assay [19] was “inactive” in each case. For the same compound, the max response in assay [17] is -12.9%; in assay [5], 21.2%; in [6], -8.21% (inactive); in assay [10], -0.274% (inactive); in [12], -8% (inactive); in assay [13] it was -2.63% (inactive). Besides, in [14], the max response is 4.65% (inactive). Moreover, the activation in assay [7] was 7.64% (inactive); in [9], 1.49% (inactive).
Consider `CCCCCCCC(=O)Oc1c(Br)cc(C#N)cc1Br`, for which the result in assay [2], in [3] and in [15] was inactive. The Potency result in [16], in [20], in assay [18], in assay [4], in [11] and in assay [19] was “inactive” each time. For the same compound, the max response was -14.9% in [17]; -5.85% in assay [5]; -20.9% (inactive) in assay [6]; 0.905% (inactive) in assay [12]; -6.14% (inactive) in assay [13]; -8.28% (inactive) in assay [14]. Also, the activation in assay [7] was 6.26% (inactive); in assay [8], -2.23% (inactive).
For the compound `C=C(C)C(=O)OCCCCCCCCCCCC`, the max response is -35.9% in assay [1]; -11.6% in assay [17]; -6.86% in assay [5]; 6.49% (inactive) in assay [6]; -1.38% (inactive) in assay [10]; 11.2% (inactive) in assay [12]. For the same compound, the max response in [13] is -6.64% (inactive); in assay [14] it was 1.96% (inactive). Moreover, the result in assay [2] and in assay [15] was inactive. Besides, the Potency result in assay [16], in [20], in assay [18], in assay [4], in assay [11] and in assay [19] was “inactive” throughout. Moreover, the activation is 1.89% (inactive) in [7], -0.811% (inactive) in [8] and 1.15% (inactive) in assay [9].
For the compound `CCN(Cc1cccc(S(=O)(=O)O)c1)c1ccc(C(=C2C=CC(=[N+](CC)Cc3cccc(S(=O)(=O)[O-])c3)C=C2)c2ccccc2)cc1`, the Potency result in [4] and in assay [19] was “inactive” each time. Further, the max response in assay [5] was 16.5%; in assay [6], 8.46% (inactive); in assay [10] it was -3.93% (inactive); in assay [12] it was -9.88% (inactive); in assay [13], -13.6% (inactive); in assay [14] it was -0.0295% (inactive). The activation is -0.828% (inactive) in assay [8] and -1.94% (inactive) in assay [9]. In assay [15], the call was inactive.

The values are drawn from PubChem BioAssay (NCATS).
